From PubChem
LMNA splice mod – LMNA splicing modulation | HeLa LMNA splicing GFP/RFP minigene ratio, 48 h | Potency, µM (highest dose often 46.1 µM), without a hit: top-dose ratio change, negative = inhibition, hits mostly inhibitors | hit rate 0.01% among 200,000 | AID 1487; active = well fitted inhibition curve with a large enough effect in the signal ratio, with a control signal flat, not every such curve was filed as active; inconclusive = small, poorly fitted or top-dose-only effect, or effect the other way, or a change in a side signal; the % refers to the signal ratio
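S3 HeLa stable clones carrying a lamin A-EGFP splicing minigene plus DsRed2 were seeded at 600 cells/well in Opti-MEM with 2% FBS, pin-dosed and incubated 48 h at 37°C. Acumen cytometry (488 nm) gave the GFP/RFP total-intensity ratio.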
HPGD block – blocks human HPGD enzyme activity; P15428; purified HPGD, NADH fluorescence kinetic, PGE2 substrate; Potency, µM, without a hit: at the highest dose activity change, negative = inhibition, actives largely listed as inhibitors; hit rate 4.3% among 150,000; AID 894
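NADH formation kinetics: reaction with 30 uM PGE2 and 1 mM NAD+ (final), 20 nM enzyme, Tris-HCl pH 8 with Tween 20, after 15 min compound preincubation at room temperature. Fluorescence change, last versus first of five reads.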
KinaseGlo FLuc – counter-screen: inhibitors of Kinase-Glo firefly luciferase. Kinase-Glo luciferase, ATP luminescence, 8 min. Potency, µM (series often up to 38.3 µM), for the others: at the top dose activity change, negative = inhibition, hits mostly inhibitors. hit rate 0.28% among 200,000. AID 1379; active = well fitted curve in the direction sought with a large enough effect; inconclusive = small, poorly fitted or top-dose-only effect, or another doubt; inactive = no such curve, though single readings can be large; an effect the other way counts as inactive or inconclusive; also: nearly all actives have a fitted effect of over 60% in size
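Inhibition of Kinase-Glo luciferase light generation was assessed at 10 uM ATP in pH 7.2 imidazole buffer, with luminescence measured after eight minutes at ambient temperature.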
ALDH1A1 block – inhibitors of human aldehyde dehydrogenase 1A1; P00352; Potency, µM (series often up to 75.3 µM), inactives show top-dose activity, negative = inhibition, most hits filed as inhibitors; hit rate 7.3% among 220,000; Purified ALDH1A1, NADH fluorescence, propionaldehyde substrate;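 also: plate controls were no enzyme wells and a reference inhibitor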
Target sequence (P00352 whole entry, looked up): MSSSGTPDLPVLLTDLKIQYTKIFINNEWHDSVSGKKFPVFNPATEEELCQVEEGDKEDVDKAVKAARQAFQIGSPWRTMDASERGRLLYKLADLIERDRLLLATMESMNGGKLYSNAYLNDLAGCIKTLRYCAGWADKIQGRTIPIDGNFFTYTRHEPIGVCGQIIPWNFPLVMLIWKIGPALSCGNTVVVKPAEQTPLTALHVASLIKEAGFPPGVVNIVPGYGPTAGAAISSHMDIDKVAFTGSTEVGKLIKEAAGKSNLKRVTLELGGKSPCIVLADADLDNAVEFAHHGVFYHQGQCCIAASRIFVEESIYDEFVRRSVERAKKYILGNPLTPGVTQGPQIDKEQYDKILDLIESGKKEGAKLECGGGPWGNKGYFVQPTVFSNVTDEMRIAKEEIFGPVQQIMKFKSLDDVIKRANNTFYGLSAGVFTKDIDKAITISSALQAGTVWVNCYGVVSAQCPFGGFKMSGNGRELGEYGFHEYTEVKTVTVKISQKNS
IMPase Li cell – cell-permeable IMPase inhibitors with lithium potentiation | CHO-M1 cells, IP1 TR-FRET (IP-One), carbachol + lithium | Potency, µM (titrated, usually from 59.4 µM), without a hit: at the highest dose activity, negative = IMPase inhibition, hits mostly inhibitors | hit rate 0.35% among 210,000; active = well fitted curve in the direction sought with a large enough effect; inconclusive = small, poorly fitted or top-dose-only effect, or another doubt; inactive = no such curve, though single readings can be large; an effect the other way counts as inactive or inconclusive;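 also: IP1 builds up when IMPase is blocked and the TR-FRET signal falls; plate controls were basal vehicle for no effect and high inhibitor control for full effect; nearly all actives have a fitted effect of over 50% in size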
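Steps: plate 2000 CHO-M1 cells per well and culture 16–30 h; add compound and lithium; incubate 30 min, 37C; add d2-IP1 tracer and Eu cryptate anti-IP1 antibody in lysis buffer; read after 10 min at room temperature.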
* marks the source's active call; other numbers are inactive results; [ ] = dose if it differs, or a comment. An excerpt weighted towards active compounds, which were near 9% of everything screened. Unless noted, calls follow the shape of the dose curve; as a rule, active = well fitted inhibition curve with a large enough effect (not every such curve was filed as active); inconclusive = small, poorly fitted or top-dose-only effect, or another doubt; inactive = no such curve, though single readings can be large or run the other way. Unless noted, % is scaled to controls: 0 for no effect and ±100 for the full control effect; potency is read from the fitted curve at half-maximal effect.

`CCOc1ccc(NC(=O)c2ccc(NCC(=O)N3CCCCCC3)cc2)cc1` gave LMNA splice mod 16%[46 µM], KinaseGlo FLuc -7%, ALDH1A1 block 6.3µM* and IMPase Li cell -3%.
CCOC(=O)Cn1c(=O)oc2ccc(C)cc21 was read as KinaseGlo FLuc 0%, ALDH1A1 block 2% and IMPase Li cell 1%.
Screening Cc1ccc(NC(=O)c2ccc3ccccc3n2)cc1S(=O)(=O)N(C)C returned KinaseGlo FLuc 0%, ALDH1A1 block inconclusive and IMPase Li cell 7%.
Screening CC1(C)Oc2ccc(C(=O)NN)cc2NC1=O returned KinaseGlo FLuc 1%, ALDH1A1 block 1.6µM* and IMPase Li cell -15%.
`O=C1C2C3C=CC(C3=C3CCCCC3)C2C(=O)N1c1ccccc1` (stereo not drawn) gave LMNA splice mod 3%, HPGD block -2%, KinaseGlo FLuc -1%, ALDH1A1 block 10µM* and IMPase Li cell 28%[38.3 µM].
`CC(=O)Nc1nnc(Cc2c[nH]c3ccccc23)s1` gave ALDH1A1 block 11% and IMPase Li cell -5%.
Cn1c(=O)cc(OCC(=O)NCc2cccs2)c2ccccc21 was read as KinaseGlo FLuc 1%, ALDH1A1 block -5% and IMPase Li cell 8%.
Screening COc1ccccc1N1CCN(C(CNS(=O)(=O)c2ccccc2)c2cccnc2)CC1 (stereo not drawn) returned LMNA splice mod 6%, HPGD block -3%, KinaseGlo FLuc 15%, ALDH1A1 block 20µM* and IMPase Li cell 12%[38.3 µM].
`O=C(O)C1C2C=CC(O2)C1C(=O)NCc1ccccc1Br` (stereo not drawn) gave LMNA splice mod inconclusive, HPGD block -8%, KinaseGlo FLuc -4%, ALDH1A1 block 14µM* and IMPase Li cell 31%[38.3 µM].
Cc1c(C(=O)Nc2cccc(C(F)(F)F)c2)oc2ccc(S(=O)(=O)N(C)C3CCCCC3)cc12 was read as LMNA splice mod -19%[46 µM].
Screening Cc1oc(-c2cccc3ccccc23)nc1CN1CCC[C@H]1CO returned LMNA splice mod 5%[46 µM], KinaseGlo FLuc 0%, ALDH1A1 block -2% and IMPase Li cell 0%.
Cc1cc[n+](-c2[nH]c(=O)sc2/C=N/N=C(\[O-])c2ccccc2)cc1C was read as LMNA splice mod 3%[46 µM], KinaseGlo FLuc -4%, ALDH1A1 block 22µM* and IMPase Li cell 13%.
`CCOC(=O)C(NC(=O)N(C)C)(Nc1sc(C)c(CC)c1C#N)C(F)(F)F` (stereo not drawn) gave LMNA splice mod -6%, HPGD block 14µM*, KinaseGlo FLuc -1%, ALDH1A1 block inconclusive and IMPase Li cell 4%.
`Cc1ccccc1-c1nnc(SCc2ccccc2F)o1` gave LMNA splice mod inconclusive, HPGD block 16µM*, KinaseGlo FLuc -10%, ALDH1A1 block -12% and IMPase Li cell 14%[38.3 µM].
Cc1ccc2nc(SCC(=O)NCc3ccco3)c(C)cc2c1 was read as LMNA splice mod -19%[46 µM], KinaseGlo FLuc -4%, ALDH1A1 block 16µM* and IMPase Li cell 11%.
CC1=C(C(=O)Nc2cccc(C(F)(F)F)c2)C(c2ccccn2)n2ncnc2N1 (stereo not drawn) was read as LMNA splice mod -3%[46 µM].
For COc1ccc(C2C(C(=O)c3ccco3)=C(O)C(=O)N2CC2CCCO2)cc1 (stereo not drawn) the results were LMNA splice mod 11%[46 µM], KinaseGlo FLuc -1%, ALDH1A1 block 4% and IMPase Li cell 11%.
For Fc1ccccc1CN1CCCN(C(=S)Nc2cccc(Cl)c2)C1 the results were KinaseGlo FLuc 4%, ALDH1A1 block inconclusive and IMPase Li cell -7%.
O=C(c1ccc(Cl)cc1)c1c[nH]c(C(=O)C(Cl)(Cl)Cl)c1 was read as LMNA splice mod -11%, HPGD block inconclusive, KinaseGlo FLuc -2%, ALDH1A1 block 8.9µM* and IMPase Li cell 23%[38.3 µM].
CN(c1ccc(Cl)cc1)c1cc(=O)n(C)c2ccccc12 was read as LMNA splice mod inconclusive, HPGD block 7.9µM*, KinaseGlo FLuc -1%, ALDH1A1 block 10% and IMPase Li cell -18%[38.3 µM].
`O=[N+]([O-])c1ccc2c(c1)[nH]c(=S)n2-c1ccccc1` gave KinaseGlo FLuc 0%, ALDH1A1 block 4µM* and IMPase Li cell 8%.
N#Cc1cc(C#N)c(N2CCN(c3ccccn3)CC2)nc1N was read as LMNA splice mod 5%, HPGD block -8%, KinaseGlo FLuc -4%, ALDH1A1 block inconclusive and IMPase Li cell 28µM*.
`CN(C)c1ccc(CNCCC2(O)CCOC(C)(C)C2)cc1` (stereo not drawn) gave LMNA splice mod -5%, HPGD block -6%, KinaseGlo FLuc -3%, ALDH1A1 block inconclusive and IMPase Li cell 7%[38.3 µM].
For COc1ccc2[nH]cc(CCNc3ncncc3-c3cccc(C#N)c3)c2c1 the results were LMNA splice mod -16%, ALDH1A1 block -2% and IMPase Li cell 0%.
CCC(C)NC(=S)N1CCN(C(c2ccccc2)c2ccccc2)CC1 (stereo not drawn) was read as LMNA splice mod inconclusive, HPGD block -15%, KinaseGlo FLuc 2%, ALDH1A1 block inconclusive and IMPase Li cell 14%.
For Cc1ccc2nc(-c3ccccn3)oc2c1 the results were LMNA splice mod 6%, HPGD block inconclusive, KinaseGlo FLuc 13µM*, ALDH1A1 block inconclusive and IMPase Li cell 1%[38.3 µM].
NC(=O)/C(=N\O)c1ccccc1 was read as LMNA splice mod 0%, HPGD block 2%, KinaseGlo FLuc -1%, ALDH1A1 block 10% and IMPase Li cell 14%[38.3 µM].
For Cc1nc2ccccc2c(=O)n1/N=C/c1ccccn1 the results were LMNA splice mod 0%, HPGD block -8%, KinaseGlo FLuc 1%, ALDH1A1 block -8% and IMPase Li cell 3%[38.3 µM].
For O=C(COC(=O)c1ccc(=O)n(Cc2ccccc2)n1)Nc1ccc2c(c1)OCCO2 the results were LMNA splice mod 7%, HPGD block -19%, KinaseGlo FLuc 4%, ALDH1A1 block 8.9µM* and IMPase Li cell 21%[38.3 µM].
For Cc1nn(-c2ccccn2)c(C)c1Oc1ccccc1O the results were LMNA splice mod 4%, HPGD block 14µM*, KinaseGlo FLuc 4%, ALDH1A1 block -8% and IMPase Li cell 15%[38.3 µM].
CC(C)CSc1ncnc2c1oc1nc3c(cc12)COC(C)(C)C3 was read as LMNA splice mod -4%, HPGD block -18%, KinaseGlo FLuc -5%, ALDH1A1 block inconclusive and IMPase Li cell 4%[38.3 µM].
CCn1c(CNC(=O)COc2ccc(C(C)C)cc2)nnc1SCC(=O)Nc1cc(F)ccc1C was read as LMNA splice mod 30%, HPGD block -6%, KinaseGlo FLuc -1%, ALDH1A1 block 2% and IMPase Li cell -28%[38.3 µM].
